Data: the supplement of paper PMC3334620
Over roughly 33,000 sequences, “E-score (-0.5 to 0.5)” has its median near -0.016; the highest 2% begin near 0.32. The sample as a whole holds a higher share of the highest values than the screen did.

The sequences below were run against T1, Stp1 (UniProt B3LFK1) (assay: PBM E-score (8-mer binding enrichment) (E-score (-0.5 to 0.5)); higher = stronger / more preferred TF binding). Details: protein concentration: 200 nM; construct: GST-full length.
T1 sequence: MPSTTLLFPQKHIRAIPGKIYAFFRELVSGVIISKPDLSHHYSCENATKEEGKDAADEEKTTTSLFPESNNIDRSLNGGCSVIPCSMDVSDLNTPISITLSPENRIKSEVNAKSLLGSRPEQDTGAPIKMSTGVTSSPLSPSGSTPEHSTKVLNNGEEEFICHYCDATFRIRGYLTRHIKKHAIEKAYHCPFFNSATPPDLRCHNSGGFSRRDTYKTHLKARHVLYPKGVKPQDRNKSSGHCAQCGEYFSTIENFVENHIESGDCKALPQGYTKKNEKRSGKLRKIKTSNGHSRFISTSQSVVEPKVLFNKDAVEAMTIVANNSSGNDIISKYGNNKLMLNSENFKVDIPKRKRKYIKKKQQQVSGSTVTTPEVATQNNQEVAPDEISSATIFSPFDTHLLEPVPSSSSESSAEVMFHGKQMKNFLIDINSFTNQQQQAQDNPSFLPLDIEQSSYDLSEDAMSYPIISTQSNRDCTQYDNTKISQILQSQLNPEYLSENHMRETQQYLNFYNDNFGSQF
Experimental: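 Universal 'all 10-mer' protein binding microarrays (Agilent AMADID 015681) probed with GST-tagged S. cerevisiae TFs (full-length or DBD) made by in vitro transcription/translation (PURExpress), about 100-200 nM. Bound TF was detected with fluorescent anti-GST. Each ungapped 8-mer (which stands for itself and its reverse complement) is scored by the PBM enrichment score (E-score), a modified Wilcoxon-Mann-Whitney statistic from -0.5 to +0.5, computed with the Universal PBM Analysis Suite. Scale: above 0.35 generally sequence-specific binding.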

| Sequence | PBM E-score |
| --- | --- |
| ACATAAAC | 0.129 |
| CCGCGCCC | 0.279 |
| GATTTGCC | 0.219 |
| GACGCTCA | -0.136 |
| AGGGCATG | 0.0868 |
| AACGCATG | -0.0148 |
| GGGCGTCA | -0.037 |
| CTTCCGTA | 0.163 |
| CGCGCTGC | 0.122 |
| CGGCATCC | 0.353 |
| CAATACGC | 0.175 |
| TCATGGCA | -0.00249 |
| ACCGTCCC | -0.184 |
| CTAGCCGA | -0.0941 |
| ATGGAAAC | -0.0997 |
| ATACGGGC | -0.0186 |
| GCGCGGAA | 0.263 |
| CTGCTTCA | -0.155 |
| CGCGGCCA | 0.269 |
| GCTCAGCC | -0.123 |
| ACTGCGCT | -0.19 |
| ATTACTTC | -0.0579 |
| GCGGCTTA | 0.234 |
| AGTCTTCC | -0.0735 |
| AGGGCTAT | -0.325 |

| Sequence | PBM E-score |
| --- | --- |
| AAACGCCT | 0.141 |
| CTTGCTTA | -0.203 |
| ACCGTTCC | 0.15 |
| CATGCAAA | 0.112 |
| CGTGCGGA | 0.3 |
| ATTTTGAA | 0.277 |
| ACCCCGCT | -0.174 |
| AAAACGCG | 0.251 |
| AAGGCAAC | 0.274 |
| ATGGCAAC | 0.289 |
| AGCCAGGC | -0.101 |
| ACGGCATG | 0.422 |
| AAGAACCA | -0.0227 |
| AGTGCCTC | 0.347 |
| GAGATAGC | -0.111 |
| GGCAAAAC | 0.254 |
| CCGTTTAC | 0.235 |
| CTGCAGGC | -0.372 |
| ACGGCAGA | 0.367 |
| AGGCGCAG | 0.188 |
| AGGCGCCA | 0.353 |
| CAGCAATG | -0.194 |
| GTGTAGCA | -0.202 |
| ACGTTTAA | 0.12 |
| GAATTCTC | 0.0702 |

| Sequence | PBM E-score |
| --- | --- |
| GCCGTGCA | 0.478 |
| ACGACCGT | -0.11 |
| CCGCGTCA | 0.214 |
| AACTGCGG | 0.173 |
| CCCGGCTA | -0.148 |
| ATGGATTA | -0.0582 |
| GTCGCGGA | -0.0678 |
| ACACCGAA | 0.0644 |
| GGTGGCAC | 0.147 |
| CGTATAAC | 0.217 |
| ACTGCGGC | 0.381 |
| ATGCCGCG | 0.475 |
| AGGCAAAA | 0.344 |
| CTTCATCA | -0.0498 |
| ATGCCGGA | 0.0395 |
| ACGTGCCC | 0.18 |
| AGGCCTTC | -0.188 |
| CGGCGCTC | 0.427 |
| TACACACA | 0.202 |
| CCCCCTGC | -0.346 |
| CAGCTTGA | -0.0612 |
| AGCCGTGG | 0.334 |
| AAACGGCA | 0.467 |
| ATGCCGTA | 0.478 |
| CACTAGTG | 0.056 |

| Sequence | PBM E-score |
| --- | --- |
| ATTGATTC | 0.265 |
| AGCCTTGA | -0.0777 |
| TATCAGAA | 0.22 |
| AATGCGGG | 0.174 |
| CACGGCAA | 0.469 |
| CTACCCCA | -0.114 |
| GCGCGGCA | 0.483 |
| ACGACGCA | 0.0151 |
| CATGGTTA | 0.105 |
| AGCGGGGC | 0.0451 |
| CCGCCCCG | 0.273 |
| AATCCTGT | -0.037 |
| ACGAGGCG | 0.457 |
| AGGCGCAT | 0.241 |
| CCGCGCGG | 0.469 |
| CCCGCCGC | 0.332 |
| CAACCTGG | -0.101 |
| AAGTGCCG | 0.453 |
| CGGACCGA | 0.0676 |
| CCACGTGC | 0.215 |
| ACAGCAGT | -0.0354 |
| ATGGCATG | 0.22 |
| GGGCCTCA | -0.0568 |
| TAGGGGAA | -0.171 |
| AAACTCGG | -0.0615 |

| Sequence | PBM E-score |
| --- | --- |
| AGTTGAGG | -0.0375 |
| CCATCCAA | 0.0222 |
| AAGCACCC | -0.224 |
| GGCGCGGA | 0.337 |
| TCCCGTAA | -0.0808 |
| CCACGCCA | 0.0283 |
| CGACGGCC | 0.0289 |
| AGAAGGCG | 0.2 |
| GAGCCATA | 0.0155 |
| ATTGCTAC | 0.0429 |
| TCCTCTAA | -0.222 |
| AAATTAAG | -0.00684 |
| GCGGCATA | 0.435 |
| CTCTGGGC | -0.215 |
| CAGTCTGG | -0.218 |
| ACCAAACA | 0.201 |
| AGCAGGCA | -0.0398 |
| AACGCTCC | -0.122 |
| AGACGCCG | 0.405 |
| TAACGCCA | 0.133 |
| ACCGGCAC | 0.301 |
| GAGGGTAA | -0.0792 |
| GTTGTGGA | -0.0929 |
| TACCCTAA | -0.0225 |
| TGGCTCAA | 0.00085 |

| Sequence | PBM E-score |
| --- | --- |
| CCCGCGGG | 0.104 |
| CACGATAC | -0.0326 |
| CCGCACGA | 0.27 |
| CCGTATCC | 0.316 |
| AGAAAGCA | 0.158 |
| TACGGCAA | 0.449 |
| AGCGCCCT | 0.319 |
| AACTGCCT | 0.0172 |
| CGTTTATA | 0.331 |
| TAGCCGAA | 0.00682 |
| CGACTGCG | -0.098 |
| CTGCGCCC | -0.113 |
| ATGGAGGC | -0.236 |
| CGGCCGCA | 0.325 |
| CGGCGGGA | 0.207 |
| AGCCCTGC | 0.0478 |
| ACAAACGA | 0.129 |
| CAGTAACG | 0.0111 |
| GAGTGCGA | -0.046 |
| CGGCAACA | 0.368 |
| ATCTAAAG | -0.0363 |
| GCGGCGCA | 0.463 |
| ATAAGGCG | 0.365 |
| GCCGTAAC | 0.33 |
| AAAAACGA | 0.128 |

| Sequence | PBM E-score |
| --- | --- |
| AGCACAAA | 0.206 |
| GAGACGGC | 0.411 |
| AGCCGTTG | 0.26 |
| CCTACGGA | -0.13 |
| CACGGCCC | 0.337 |
| CACCGCAA | 0.0442 |
| TACGGCGA | 0.473 |
| GGGGCAAC | -0.107 |
| GTCGTCAC | -0.0794 |
| CCGCCGTA | 0.42 |
| CTCGGCAG | 0.117 |
| AGGCCAGA | -0.103 |
| CCAGGTGC | -0.187 |
| CGGCTCCA | 0.425 |
| ACACGGTG | 0.154 |
| GCGATGCA | -0.156 |
| GTGCCTAA | 0.184 |
| CTTGATAC | 0.113 |
| CAAGCCCA | -0.0787 |
| ATGGCATA | 0.226 |
| CCGCCACG | 0.0257 |
| TCGGCTCA | -0.0668 |
| AACGCCGG | 0.0903 |
| AGCTCATC | -0.307 |
| CAACGGCA | 0.402 |

| Sequence | PBM E-score |
| --- | --- |
| CAAGATCG | -0.123 |
| CCCTTGTA | -0.178 |
| AAGACGGC | 0.318 |
| GCGCCCCA | 0.353 |
| GTGCTAAC | -0.0443 |
| TCAAAGAA | -0.0561 |
| AAGTCTGT | -0.193 |
| CAGCGCGC | -0.00184 |
| ATCGAAGA | 0.171 |
| AGGCATAC | 0.0863 |
| CGGCGCCA | 0.463 |
| CGCGCTGA | -0.0138 |
| GATACGGA | 0.285 |
| ATCCGGAT | -0.0475 |
| CGCTGGAG | -0.107 |
| CATAGTCA | -0.195 |
| ACCGGCGA | 0.134 |
| CTTGATGA | 0.1 |
| AACGGCGG | 0.378 |
| AGCTGCTC | -0.127 |
| CTCGGCAC | 0.3 |
| GGCTGACA | 0.0532 |
| GTGCCTCA | 0.365 |
| ACGGGGCC | -0.0286 |
| AGTGCCTA | 0.21 |

| Sequence | PBM E-score |
| --- | --- |
| GAGCGGAA | 0.141 |
| AGCGGCAG | 0.301 |
| CGCCGAAG | 0.13 |
| GGCACGCA | 0.288 |
| ACTGTGAA | 0.0195 |
| CAGCACGA | -0.0106 |
| CCGTATAA | 0.341 |
| TAACGGCA | 0.31 |
| AGATAGAG | -0.0214 |
| ACGCCGGG | -0.0857 |
| ACCGGCTA | -0.0689 |
| AGTCGCGC | 0.0334 |
| AGTGCCGC | 0.477 |
| ACGCGGAT | 0.236 |
| CATACTTA | -0.00908 |
| GCGTTGAA | 0.138 |
| AATTACTC | 0.144 |
| GGCACCGA | 0.356 |
| CGCCATAC | 0.194 |
| ACGGCCGG | 0.0865 |
| GAGACAGA | -0.0347 |
| ACGCGCTG | 0.119 |
| AGACGGAT | 0.14 |
